Measured values reported in PubChem BioAssay (NCATS).
Inconclusive results are not listed. Activity calls are given as the source filed them. Unless noted, no rule for the calls is given here.

Assays:
[1] = qHTS Assay for Identifying Gametocytocidal Compounds (AID 743244; active = well fitted curve in the direction sought with a large enough effect; an effect the other way counts as inactive or inconclusive; also: potency is read from the fitted curve at half-maximal effect;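 as to max response: % is scaled to controls: 0 for no effect and ±100 for the full control effect; actives lower the fluorescent signal which means gametocytes are killed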); conditions: P. falciparum 3D7 stage III-V gametocytes, alamarBlue, 72 h; max response: stronger effect = lower value
Outline: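 Stage III-V P. falciparum 3D7 gametocytes, 20,000 per well, were exposed to compounds for 72 h at 37C, 5% CO2. AlamarBlue was then added for 24 h and viability was read as fluorescence at Ex 525/Em 598 nm.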

[2] = qHTS profiling for inhibitors of Plasmodium falciparum (3D7) proliferation (AID 743322);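 also: infected erythrocytes exposed to compound for 72 h before lysis; 100% = DMSO vehicle wells and 0% = 0.29 µM artemisinin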; conditions: P. falciparum 3D7 proliferation; at 28.7 µM (top of the series) unless noted
Outline: (§1)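 Erythrocytes infected with P. falciparum (0.3% parasitemia, 2.5% hematocrit) incubated with compounds 72 h at 37 C, 5% CO2. Lysis with saponin/Triton buffer containing SYBR Green I, overnight at room temperature in the dark; DNA fluorescence (485/535 nm) normalised to 0.29 uM artemisinin and DMSO.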

[3] = qHTS profiling for inhibitors of Plasmodium falciparum (DD2) proliferation (AID 743323); conditions: lower = more inhibition; at 28.7 µM (top of the series) unless noted
Outline: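 Parasite proliferation measured via DNA-dye fluorescence, as uninfected erythrocytes lack DNA. Cultures at 0.3% parasitemia and 2.5% hematocrit incubated 72 h with compound; signal scaled between vehicle and 0.29 uM artemisinin wells.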

[4] = qHTS profiling for inhibitors of Plasmodium falciparum (HB3) proliferation (AID 743324; active = well fitted curve in the direction sought with a large enough effect; an effect the other way counts as inactive or inconclusive;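 also: 100% = DMSO vehicle wells and 0% = artemisinin-treated control wells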); conditions: Plasmodium falciparum HB3 blood-stage proliferation; at 28.7 µM (top of the series) unless noted
Outline: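 P. falciparum HB3 grown in erythrocytes (0.3% parasitemia, 2.5% hematocrit final) with compound for 72 h at 37 C, 5% CO2. Parasite DNA detected by SYBR Green after saponin/triton lysis overnight; normalized to 0.29 uM artemisinin and DMSO.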

[5] = qHTS profiling of the MIPE4 collection as inhibitors of Plasmodium falciparum (3D7) proliferation (AID 743344);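 also: scaled between DMSO vehicle wells and 0.29 µM artemisinin as full inhibition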; conditions: P. falciparum 3D7 in erythrocytes, SYBR Green DNA fluorescence, 72 h; at 28.5 µM (top of the series) unless noted
Outline: as §1

[6] = qHTS profiling of the MIPE4 collection as inhibitors of Plasmodium falciparum (DD2) proliferation (AID 743345); conditions: P. falciparum Dd2 in erythrocytes, SYBR Green DNA, 72 h; at 28.5 µM (top of the series) unless noted
Outline: as §1

[7] = qHTS profiling of the MIPE4 collection as inhibitors of Plasmodium falciparum (DD2) proliferation (Rep 2) (AID 743346); conditions: P. falciparum Dd2 in erythrocytes, SYBR Green DNA, 72 h; at 28.5 µM (top of the series) unless noted
Outline: as §1

[8] = qHTS profiling of the MIPE4 collection as inhibitors of Plasmodium falciparum (HB3) proliferation (AID 743347);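 also: plate controls were DMSO vehicle wells for no effect and artemisinin wells for full effect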; conditions: P. falciparum HB3 in erythrocytes, SYBR Green DNA, 72 h; at 28.5 µM (top of the series) unless noted
Outline: as §1

[9] = High-throughput drug toxicity screening in the BPDCN cell line Gen2.2 (AID 1224824); conditions: Gen2.2 BPDCN cells; at 45.8 µM (top of the series) unless noted;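 also: cells exposed to compounds for 48 h before reading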
Outline: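 Gen2.2 cells, 500 per well in phenol red-free RPMI with 10% FBS, exposed to compounds 48 h at 37 C, 5% CO2; viability by CellTiter-Glo luminescence. Percent activity scaled to DMSO (100%) and 9.2 uM bortezomib final (0%).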

[10] = High-throughput drug toxicity screening in the BPDCN cell line Cal-1 (AID 1224825); conditions: Cal-1 BPDCN cell viability, qHTS; at 45.8 µM (top of the series) unless noted
Outline: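 Exponentially growing Cal-1 cells, 500 per well in phenol red-free RPMI with 10% FBS, were exposed to compounds for 48 h at 37 °C, 5% CO2. Viability was read by CellTiter-Glo luminescence and normalised to DMSO (100%) and 9.2 uM bortezomib (0%).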

[11] = qHTS assay for measurement of the activity of small molecule inhibitors on Zika virus induced Caspase-3 activity in human iPSC derived neural progenitor cells (hNPCs) (AID 1224857; active = well fitted curve in the direction sought with a large enough effect; an effect the other way counts as inactive or inconclusive; also: % of control where 0% means no effect; nearly all actives have a fitted effect of over 65% in size)
Outline: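 Human iPSC-derived neural progenitor cells pretreated 1 hr with compounds, then infected with Zika virus (2 FFU/cell) for 6 hours at 37 C. Caspase-3/7 measured by Caspase-Glo luminescence; % inhibition calculated from induction scaled to uninfected (0%) and infected (100%) wells.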

[12] = qHTS assay for measurement of the activity of small molecule inhibitors on Zika virus induced Caspase-3 activity in human astrocytoma cells (AID 1224859; active = well fitted curve in the direction sought with a large enough effect; an effect the other way counts as inactive or inconclusive;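 also: plate controls were ZIKV-infected untreated cells for no effect and uninfected cells for full effect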)
Outline: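 SNB-19 astrocytoma cells, 250/well, pretreated 1 h with compounds, then Zika virus at 2 FFU/cell for 6 h at 37 C; Caspase-Glo 3/7 luminescence after 30 min; percent inhibition normalised to uninfected and infected controls.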

For CNC(=O)c1cc(COc2nnc(Nc3ccc(Cl)cc3)c3ccoc23)ccn1, the max response [1] was 13% (inactive), the remaining parasite growth % (stronger effect = lower value) [2] was 54.7% and the activity, percent of control [3] was 68.5%. For the same molecule, the remaining proliferation (% of control), lower = more inhibition [4] was 28.7%, the parasite growth, % of DMSO control [5] was 40.5% and the parasite growth remaining, % of DMSO control (lower = more inhibition) [6] was 79.6%. The parasite growth, % of control (lower = inhibition) [7] was 52.9%, the growth, % of control [8] was 48.2% and the cell viability, % of control (lower = more cytotoxic) [9] was 159%. For the same molecule, the viability (% of control) [10] was 92.9%, the Potency [11] was “inactive” and the Potency [12] was “inactive”.
For CCCCn1c(=O)n(Cc2ccccc2F)c(=O)c2[nH]c(Cc3ccc(NC(C)=O)cc3)nc21, the max response [1] was 66.3% (inactive), the remaining parasite growth % (stronger effect = lower value) [2] was 71.1% and the activity, percent of control [3] was 63.7%. For the same molecule, the remaining proliferation (% of control), lower = more inhibition [4] was 30.8%, the parasite growth, % of DMSO control [5] was 115% and the parasite growth remaining, % of DMSO control (lower = more inhibition) [6] was 85.9%. The parasite growth, % of control (lower = inhibition) [7] was 43.7%, the growth, % of control [8] was 314% and the cell viability, % of control (lower = more cytotoxic) [9] was 50.4%. The viability (% of control) [10] was 86%, the Potency [11] was “inactive” and the Potency [12] was “inactive”.
With Cc1ccc(C(=O)N(CCCN)[C@@H](c2nc3cc(Cl)ccc3c(=O)n2Cc2ccccc2)C(C)C)cc1 the Potency [1] was 18.7 µM (active), the remaining parasite growth % (stronger effect = lower value) [2] was -0.752% and the activity, percent of control [3] was 0.933%. The remaining proliferation (% of control), lower = more inhibition [4] was 0.0585%, the parasite growth, % of control (lower = inhibition) [7] was 13.3% and the growth, % of control [8] was 6.88%. For the same molecule, the cell viability, % of control (lower = more cytotoxic) [9] was 4.1%, the viability (% of control) [10] was 3.23% and the Potency [11] was “inactive”. For the same molecule, the Potency [12] was “inactive”.
With Cc1cccc(Nc2nc(N[C@@H]3CCCC[C@H]3N)ncc2C(N)=O)c1 the Potency [1] was 9.35 µM (active), the remaining parasite growth % (stronger effect = lower value) [2] was 0.221% and the activity, percent of control [3] was 4.78%. The remaining proliferation (% of control), lower = more inhibition [4] was 0.632%, the parasite growth remaining, % of DMSO control (lower = more inhibition) [6] was 10.2% and the parasite growth, % of control (lower = inhibition) [7] was 7.28%. It also gave a growth, % of control [8] of 2.45%, a cell viability, % of control (lower = more cytotoxic) [9] of 2.09% and a viability (% of control) [10] of 2.41%. For the same molecule, the Potency [11] was “inactive” and the Potency [12] was “inactive”.
For CC[C@H](C=C[C@@H](C)[C@H]1CC[C@H]2[C@@H]3CC=C4C[C@@H](O)CC[C@]4(C)[C@@H]3CC[C@]12C)C(C)C, the cell viability, % of control (lower = more cytotoxic) [9] was 72.7% [at 23.2 µM], the viability (% of control) [10] was 108% [at 23.2 µM] and the Potency [11] was “inactive”. For the same molecule, the Potency [12] was “inactive”.
For COC(=O)Nc1ccc(-c2nc(N3CCOCC3)c3cnn(C4CCN(C(=O)OC)CC4)c3n2)cc1, the max response [1] was 6.16% (inactive), the remaining parasite growth % (stronger effect = lower value) [2] was 3.29% and the activity, percent of control [3] was 7.64%. It also gave a remaining proliferation (% of control), lower = more inhibition [4] of 0.698%, a parasite growth, % of DMSO control [5] of 11.1% and a parasite growth, % of control (lower = inhibition) [7] of 27.4%. The growth, % of control [8] was 7.52%, the cell viability, % of control (lower = more cytotoxic) [9] was 8.32% and the viability (% of control) [10] was 4.85%. The Potency [11] was “inactive” and the Potency [12] was “inactive”.
With CN(C)CCN(C)C(=O)c1ccc(NC(=O)Nc2ccc(-c3nc(N4CCOCC4)c4ccn(CC(F)(F)F)c4n3)cc2)cc1 the Potency [1] was 23.5 µM (active), the remaining parasite growth % (stronger effect = lower value) [2] was -0.909% and the activity, percent of control [3] was 0.114%. It also gave a remaining proliferation (% of control), lower = more inhibition [4] of -1%, a parasite growth, % of DMSO control [5] of 5.47% and a parasite growth, % of control (lower = inhibition) [7] of 20.5%. For the same molecule, the cell viability, % of control (lower = more cytotoxic) [9] was 4.33%, the viability (% of control) [10] was 3.29% and the Potency [11] was “inactive”. The Potency [12] was “inactive”.
In the case of CCc1cc(-c2n[nH]c(C)c2-c2ccc3c(c2)OCCO3)c(O)cc1O, the max response [1] is reported as -4.02% (inactive), the remaining parasite growth % (stronger effect = lower value) [2] is reported as 99.3% and the activity, percent of control [3] is reported as 90.4%. The remaining proliferation (% of control), lower = more inhibition [4] was 74.6%, the parasite growth, % of DMSO control [5] was 49.4% and the parasite growth remaining, % of DMSO control (lower = more inhibition) [6] was 57.9%. For the same molecule, the parasite growth, % of control (lower = inhibition) [7] was 31.5%, the growth, % of control [8] was 39.1% and the cell viability, % of control (lower = more cytotoxic) [9] was 7.68%. The viability (% of control) [10] was 9.12%, the Potency [11] was “inactive” and the Potency [12] was “inactive”.
In the case of CCCCOCCOc1nc(-c2ccc(C(=O)O)c(F)c2)sc1C, the max response [1] is reported as 43.8% (inactive), the remaining parasite growth % (stronger effect = lower value) [2] is reported as 105% and the activity, percent of control [3] is reported as 99.2%. It also gave a remaining proliferation (% of control), lower = more inhibition [4] of 57%, a parasite growth, % of DMSO control [5] of 81.5% and a parasite growth remaining, % of DMSO control (lower = more inhibition) [6] of 98.4%. It also gave a parasite growth, % of control (lower = inhibition) [7] of 80.5%, a growth, % of control [8] of 85% and a cell viability, % of control (lower = more cytotoxic) [9] of 594%. The viability (% of control) [10] was 73.8%, the Potency [11] was “inactive” and the Potency [12] was “inactive”.
